Data: PubChem BioAssay (EPA / NIEHS)
Inconclusive results are not listed. Activity calls are given as the source filed them. How the source made its calls: active means hit-call score of the fitted dose curve at least 0.9, where 1 is the maximum; inconclusive means response in the unintended direction; inactive means score below 0.9.

Key:
[1] = NVS_IC_rCaDHPRCh_L: NovaScreen (NVS) Ion Channel Assay for rat Calcium Channel, Type L, Dihydropyridine Site (CaDHPRCh_L) (AID 2283320)
Method in brief: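 Radioligand binding to dihydropyridine site on rat cortical membranes, filter-based scintillation counting, 1 h after dosing. Screened in duplicate at 25 uM; actives rerun in concentration-response up to 50 uM. Loss of signal versus DMSO baseline.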

[2] = target: rat Somatostatin Receptor (SST), Sstr1 (gene 25033) (UniProt P28646); assay: NVS_GPCR_rSST: NovaScreen (NVS) G Protein-Coupled Receptor Assay for rat Somatostatin Receptor (SST) (AID 2283314)
Method in brief: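 Rat forebrain membranes; radioligand displacement read by filter-based scintillation counting 1 h after dosing. Primary screen in duplicate at 25 uM. Actives (e.g., 30% inhibition) were rerun as concentration-response to 50 uM max and fitted against DMSO.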

[3] = target: rat Gamma-Aminobutyric Acid Type B Receptor (GABBR), Gabbr1 (gene 81657) (UniProt Q9Z0U4); assay: NVS_GPCR_rGABBR: NovaScreen (NVS) G Protein-Coupled Receptor Assay for rat Gamma-Aminobutyric Acid Type B Receptor (GABBR) (AID 2283301)
Method in brief: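 Radioligand displacement on rat cortical membranes, 1 h, filter-based scintillation counting. Primary screen at 25 uM in duplicate; compounds passing threshold re-tested in concentration-response up to 50 uM; loss of binding fitted against DMSO.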

NCBI gene 24521 = assay: NVS_IC_rKATPCh: NovaScreen (NVS) Ion Channel Assay for rat Potassium Channel, ATP-Sensitive (KATPCh) (AID 2283319)
Method in brief: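 Rat cortical membranes; radioligand binding at ATP-sensitive K channel site, filter-based scintillation counting 2 h after dosing. Single-point duplicate screen at 25 uM, hits rerun in concentration-response up to 50 uM; loss of signal versus DMSO.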

[4] = target: bovine Gamma-Aminobutyric Acid Type A Receptor BDZ, alpha 1 site (GABARa1), GABRA1 (gene 780973) (UniProt P08219); assay: NVS_LGIC_bGABARa1: NovaScreen (NVS) Ligand-Gated Ion Channel Assay for bovine Gamma-Aminobutyric Acid Type A Receptor BDZ, alpha 1 site (GABARa1) (AID 2283321)
Method in brief: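 Radioligand competition binding on bovine cortical membranes, 0.75 h, filter-based scintillation counting. Primary single concentration 25 uM in duplicate; actives rerun in concentration-response to 50 uM max. Loss of signal fitted versus DMSO.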

[5] = target: rat Adrenergic Receptor, Alpha 2 (Adra2), Non-selective Binding, Adra2a (gene 25083) (UniProt P22909); assay: NVS_GPCR_rAdra2_NonSelective: NovaScreen (NVS) G Protein-Coupled Receptor Assay for rat Adrenergic Receptor, Alpha 2 (Adra2), Non-selective Binding (AID 2283299)
Method in brief: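 Rat cortical membranes, radioligand competitive displacement read by filter-based scintillation counting 1.25 hours after dosing. Primary screen in duplicate at 25 uM; actives followed up in concentration series.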

[6] = target: rat Histamine Receptor (H3), Hrh3 (gene 85268) (UniProt Q9QYN8); assay: NVS_GPCR_rH3: NovaScreen (NVS) G Protein-Coupled Receptor Assay for rat Histamine Receptor (H3) (AID 2283303)
Method in brief: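 Rat forebrain membranes incubated 1 h with compound; radioligand displacement measured by filter-based scintillation counting. Single-concentration duplicates at 25 µM, then concentration-response up to 50 µM, relative to DMSO.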

Adra2b (gene 24174) = Adra2b (gene 24174) (UniProt P19328); assay: NVS_GPCR_rmAdra2B: NovaScreen (NVS) G Protein-Coupled Receptor Assay for hybird cells Adrenergic, Alpha 2B Receptor (Adra2B) (AID 2283306)
Method in brief: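 Radioligand filter-binding assay on membrane proteins from neuroglioma/blastoma hybrid cells (rodent), 1 h after dosing; scintillation counting, loss of signal vs DMSO. Primary screen in duplicate at 25 uM, actives then run in concentration series.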

[7] = target: rat Opioid Receptor, Non-selective Sodium (Na+) Binding, Oprm1 (gene 25601) (UniProt P33535); assay: NVS_GPCR_rOpiate_NonSelectiveNa: NovaScreen (NVS) G Protein-Coupled Receptor Assay for rat Opioid Receptor, Non-selective Sodium (Na+) Binding (AID 2283311)
Method in brief: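 Rat forebrain membranes, radioligand displacement with filter scintillation counting, 1.5 h incubation. Screened in duplicate at 25 µM; hits then run in concentration-response up to 50 µM; loss of binding fitted versus DMSO.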

[8] = target: rat Opioid Receptor, Non-selective Binding, Oprm1 (gene 25601) (UniProt P33535); assay: NVS_GPCR_rOpiate_NonSelective: NovaScreen (NVS) G Protein-Coupled Receptor Assay for rat Opioid Receptor, Non-selective Binding (AID 2283318)
Method in brief: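 Rat forebrain membranes, cell-free radioligand binding with filter-based scintillation counting, read 1.5 h after dosing. Primary screen in duplicate at 25 uM; actives retested in concentration series. Loss of signal versus DMSO baseline scored.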

[9] = target: rat Glutamate Metabotropic Receptor 5 (MGluR5), Grm5 (gene 24418) (UniProt P31424); assay: NVS_GPCR_rmMGluR5: NovaScreen (NVS) G Protein-Coupled Receptor Assay for rat Glutamate Metabotropic Receptor 5 (MGluR5) (AID 2283307)
Method in brief: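 Rat whole-brain membrane preparation; filter-based radioligand binding read by scintillation counting, 1.5 h after dosing. Single-point screen at 25 uM in duplicate; hits over threshold (e.g. 30% inhibition) retested in concentration-response up to 50 uM; loss of signal vs DMSO.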

[10] = target: human Neonicotinoid receptor (NNR), CHRNA2 (gene 1135) (UniProt Q15822); assay: NVS_LGIC_hNNR_NBungSens: NovaScreen (NVS) Ligand-Gated Ion Channel Assay for human Neonicotinoid receptor (NNR) (AID 2283313)
Method in brief: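 Radioligand displacement on human neuroblastoma membranes, 2 h, filter-based scintillation counting. Primary screen in duplicate at 25 uM; chemicals passing threshold (e.g. 30% inhibition) run singleton concentration-response to 50 uM; loss of binding fitted versus DMSO.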

[11] = target: rat Neurokinin-1 Receptor (NK1), Tacr1 (gene 24807) (UniProt P14600); assay: NVS_GPCR_rNK1: NovaScreen (NVS) G Protein-Coupled Receptor Assay for rat Neurokinin-1 Receptor (NK1) (AID 2283309)
Method in brief: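 Rat submaxillary gland membranes; radioligand displacement read by filter-based scintillation counting after 1 h. Primary screen in duplicate at 25 uM; actives retested in concentration series; loss of binding fitted versus DMSO.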

[12] = target: rat Corticotropin Releasing Factor Receptor (CRF), Crhr1 (gene 58959) (UniProt P35353); assay: NVS_GPCR_rCRF: NovaScreen (NVS) G Protein-Coupled Receptor Assay for rat Corticotropin Releasing Factor Receptor (CRF) (AID 2283300)
Method in brief: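 Rat cortical membranes used as receptor source in a radioligand competitive displacement binding assay; scintillation read 2 h after dosing. Primary screen run in duplicate at 25 uM; loss of signal versus DMSO baseline indicates binding.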

[13] = target: rat Neurotensin Receptor (NTS), Ntsr1 (gene 366274) (UniProt P20789); assay: NVS_GPCR_rNTS: NovaScreen (NVS) G Protein-Coupled Receptor Assay for rat Neurotensin Receptor (NTS) (AID 2283308)
Method in brief: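 Rat forebrain membranes; radioligand binding with competitive displacement, read by filter-based scintillation counting 1 h after dosing. Primary screen in duplicate at 25 uM; actives (e.g., 30% inhibition) rerun in concentration-response up to 50 uM, loss-of-signal versus DMSO.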

[14] = target: rat Neonicotinoid receptor (NNR), Chrna7 (gene 25302) (UniProt Q05941); assay: NVS_LGIC_rNNR_BungSens: NovaScreen (NVS) Ligand-Gated Ion Channel Assay for rat Neonicotinoid receptor (NNR) (AID 2283315)
Method in brief: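 Radioligand displacement binding on rat cortical membranes, 2.5 h incubation, filtration and scintillation counting. Loss of specific binding fitted relative to DMSO.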

[15] = target: rat Neurokinin-3 Receptor (NK3), Tacr3 (gene 24808) (UniProt P16177); assay: NVS_GPCR_rNK3: NovaScreen (NVS) G Protein-Coupled Receptor Assay for rat Neurokinin-3 Receptor (NK3) (AID 2283310)
Method in brief: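 Rat cortical membranes; radioligand binding with filtration and scintillation counting, 2 h after dosing. Primary screen in duplicate at 25 uM, then concentration-response up to 50 uM; loss of binding signal relative to DMSO.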

[16] = target: rat Vasopressin 1 Receptor (V1), Avpr1a (gene 25107) (UniProt P30560); assay: NVS_GPCR_rV1: NovaScreen (NVS) G Protein-Coupled Receptor Assay for rat Vasopressin 1 Receptor (V1) (AID 2283316)
Method in brief: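 Radioligand binding on rat liver membranes, 1.5 h incubation, filter-based scintillation counting. Single 25 uM screen in duplicate; chemicals meeting threshold (e.g. 30% inhibition) run in concentration-response up to 50 uM.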

[17] = target: Voltage-dependent N-type calcium channel subunit alpha-1B (Rattus norvegicus) (UniProt Q02294); assay: NVS_IC_rCaChN: NovaScreen (NVS) Ion Channel Assay for rat Calcium Channel, Type N (CaChN) (AID 2283317)
[18] = target: Metabotropic glutamate receptor 1 (Rattus norvegicus) (UniProt P23385); assay: NVS_GPCR_rmMGluR1: NovaScreen (NVS) G Protein-Coupled Receptor Assay for rat Glutamate Metabotropic Receptor 1 (MGluR1) (AID 2283305)
Method in brief: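 Rat cerebellum membrane preparation, radioligand displacement binding read by filter-based scintillation counting 1 hour after dosing. Initial duplicate single-point screen at 25 uM, then concentration-response up to 50 uM; loss of signal versus DMSO baseline scored.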

rat Adrenergic Receptor, Alpha 2 (Adra2), Non-selective Binding, Adra2a (gene 25083), sequence (P22909 whole entry, looked up): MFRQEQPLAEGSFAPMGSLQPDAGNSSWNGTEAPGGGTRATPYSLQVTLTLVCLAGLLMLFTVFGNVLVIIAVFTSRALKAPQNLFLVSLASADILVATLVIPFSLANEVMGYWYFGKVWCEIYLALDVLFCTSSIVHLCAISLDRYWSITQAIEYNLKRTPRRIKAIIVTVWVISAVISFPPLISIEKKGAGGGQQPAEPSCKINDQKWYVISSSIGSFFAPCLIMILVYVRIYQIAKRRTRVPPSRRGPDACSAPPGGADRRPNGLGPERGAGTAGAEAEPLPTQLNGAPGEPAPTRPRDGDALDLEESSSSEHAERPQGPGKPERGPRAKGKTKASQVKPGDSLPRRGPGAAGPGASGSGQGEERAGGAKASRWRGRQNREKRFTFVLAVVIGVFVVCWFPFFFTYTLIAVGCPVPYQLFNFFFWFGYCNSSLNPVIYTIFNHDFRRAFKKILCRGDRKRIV
rat Somatostatin Receptor (SST), Sstr1 (gene 25033), sequence (P28646 whole entry, looked up): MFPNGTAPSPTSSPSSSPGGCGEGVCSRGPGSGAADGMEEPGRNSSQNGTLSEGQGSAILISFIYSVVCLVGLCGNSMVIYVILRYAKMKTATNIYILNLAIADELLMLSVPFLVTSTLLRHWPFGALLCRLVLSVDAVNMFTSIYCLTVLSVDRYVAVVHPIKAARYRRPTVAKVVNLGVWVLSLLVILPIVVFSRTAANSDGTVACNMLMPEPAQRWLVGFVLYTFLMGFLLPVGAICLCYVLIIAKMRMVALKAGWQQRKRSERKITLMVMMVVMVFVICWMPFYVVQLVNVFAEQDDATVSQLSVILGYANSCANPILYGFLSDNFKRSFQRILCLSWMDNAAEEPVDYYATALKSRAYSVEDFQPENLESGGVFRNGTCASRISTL
human Neonicotinoid receptor (NNR), CHRNA2 (gene 1135), sequence (Q15822 whole entry, looked up): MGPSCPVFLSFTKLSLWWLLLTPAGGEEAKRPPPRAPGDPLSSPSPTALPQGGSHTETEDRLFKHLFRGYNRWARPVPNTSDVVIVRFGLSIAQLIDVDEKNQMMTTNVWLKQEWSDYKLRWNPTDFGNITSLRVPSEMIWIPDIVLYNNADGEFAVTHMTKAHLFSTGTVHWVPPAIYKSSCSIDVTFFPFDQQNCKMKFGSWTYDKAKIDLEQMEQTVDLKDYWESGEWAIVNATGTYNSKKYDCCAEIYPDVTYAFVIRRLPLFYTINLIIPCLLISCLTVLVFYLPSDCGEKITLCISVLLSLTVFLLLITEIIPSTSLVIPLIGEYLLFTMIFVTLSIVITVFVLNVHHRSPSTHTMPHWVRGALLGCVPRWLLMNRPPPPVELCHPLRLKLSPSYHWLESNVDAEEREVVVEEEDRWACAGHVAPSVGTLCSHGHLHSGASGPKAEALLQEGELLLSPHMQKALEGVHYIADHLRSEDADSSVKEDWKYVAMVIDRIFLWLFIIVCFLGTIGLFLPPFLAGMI
rat Neonicotinoid receptor (NNR), Chrna7 (gene 25302), sequence (Q05941 whole entry, looked up): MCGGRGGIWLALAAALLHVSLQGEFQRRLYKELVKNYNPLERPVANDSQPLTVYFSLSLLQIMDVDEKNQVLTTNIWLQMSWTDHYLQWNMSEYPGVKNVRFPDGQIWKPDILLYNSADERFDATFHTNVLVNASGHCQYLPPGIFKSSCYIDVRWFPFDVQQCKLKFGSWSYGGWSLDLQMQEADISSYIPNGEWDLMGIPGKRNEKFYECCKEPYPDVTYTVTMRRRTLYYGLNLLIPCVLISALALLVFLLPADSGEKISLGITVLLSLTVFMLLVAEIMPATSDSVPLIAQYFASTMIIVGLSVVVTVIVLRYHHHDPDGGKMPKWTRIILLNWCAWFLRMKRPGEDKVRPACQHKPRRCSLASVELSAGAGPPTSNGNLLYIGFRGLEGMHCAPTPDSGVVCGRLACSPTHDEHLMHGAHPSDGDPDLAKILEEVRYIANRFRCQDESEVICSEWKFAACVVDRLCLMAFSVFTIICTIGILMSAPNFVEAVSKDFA
rat Neurokinin-1 Receptor (NK1), Tacr1 (gene 24807), sequence (P14600 whole entry, looked up): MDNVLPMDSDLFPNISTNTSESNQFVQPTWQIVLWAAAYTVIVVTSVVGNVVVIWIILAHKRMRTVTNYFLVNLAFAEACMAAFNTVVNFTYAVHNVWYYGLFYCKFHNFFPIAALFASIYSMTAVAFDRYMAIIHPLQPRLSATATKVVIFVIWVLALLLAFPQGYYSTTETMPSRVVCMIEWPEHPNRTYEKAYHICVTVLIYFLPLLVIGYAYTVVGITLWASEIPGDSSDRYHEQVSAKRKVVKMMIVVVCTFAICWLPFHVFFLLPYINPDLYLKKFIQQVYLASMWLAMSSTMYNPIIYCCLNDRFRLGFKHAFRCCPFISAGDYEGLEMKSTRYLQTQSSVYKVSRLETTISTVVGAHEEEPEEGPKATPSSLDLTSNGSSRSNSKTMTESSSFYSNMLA
bovine Gamma-Aminobutyric Acid Type A Receptor BDZ, alpha 1 site (GABARa1), GABRA1 (gene 780973), sequence (P08219 whole entry, looked up): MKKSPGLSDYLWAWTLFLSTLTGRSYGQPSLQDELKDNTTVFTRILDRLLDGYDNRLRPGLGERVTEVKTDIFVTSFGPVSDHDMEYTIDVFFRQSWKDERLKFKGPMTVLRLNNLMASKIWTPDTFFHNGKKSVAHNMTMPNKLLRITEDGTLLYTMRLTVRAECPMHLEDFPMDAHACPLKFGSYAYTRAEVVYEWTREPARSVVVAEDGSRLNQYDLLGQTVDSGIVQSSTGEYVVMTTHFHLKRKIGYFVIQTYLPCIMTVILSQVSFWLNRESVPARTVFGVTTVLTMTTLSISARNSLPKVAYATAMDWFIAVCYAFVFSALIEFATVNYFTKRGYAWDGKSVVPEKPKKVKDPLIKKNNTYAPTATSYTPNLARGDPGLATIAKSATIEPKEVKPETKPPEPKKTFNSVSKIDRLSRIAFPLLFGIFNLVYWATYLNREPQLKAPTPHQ
rat Opioid Receptor, Non-selective Sodium (Na+) Binding, Oprm1 (gene 25601), sequence (P33535 whole entry, looked up): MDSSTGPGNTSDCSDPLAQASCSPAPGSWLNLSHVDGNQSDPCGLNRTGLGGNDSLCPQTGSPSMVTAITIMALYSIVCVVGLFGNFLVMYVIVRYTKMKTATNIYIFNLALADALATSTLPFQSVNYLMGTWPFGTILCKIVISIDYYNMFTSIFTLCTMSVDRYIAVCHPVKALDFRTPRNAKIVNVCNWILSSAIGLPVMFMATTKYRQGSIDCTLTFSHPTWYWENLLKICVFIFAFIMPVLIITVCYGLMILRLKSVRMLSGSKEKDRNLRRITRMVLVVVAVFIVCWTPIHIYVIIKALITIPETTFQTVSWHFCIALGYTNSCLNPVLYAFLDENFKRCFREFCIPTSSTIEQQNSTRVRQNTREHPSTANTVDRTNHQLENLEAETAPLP
rat Opioid Receptor, Non-selective Binding, Oprm1 (gene 25601), sequence (P33535 whole entry, looked up): as above
rat Corticotropin Releasing Factor Receptor (CRF), Crhr1 (gene 58959), sequence (P35353 whole entry, looked up): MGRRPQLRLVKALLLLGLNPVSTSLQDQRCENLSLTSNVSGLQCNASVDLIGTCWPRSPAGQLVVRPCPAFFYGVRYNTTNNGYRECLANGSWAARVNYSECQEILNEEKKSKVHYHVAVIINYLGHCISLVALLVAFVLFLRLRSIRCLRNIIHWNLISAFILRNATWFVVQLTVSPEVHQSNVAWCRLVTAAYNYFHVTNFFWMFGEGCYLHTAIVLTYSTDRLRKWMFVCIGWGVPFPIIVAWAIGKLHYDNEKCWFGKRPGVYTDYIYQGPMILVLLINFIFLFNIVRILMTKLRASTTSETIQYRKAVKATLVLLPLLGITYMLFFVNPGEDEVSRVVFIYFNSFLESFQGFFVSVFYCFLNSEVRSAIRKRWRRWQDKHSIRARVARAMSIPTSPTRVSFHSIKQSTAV
Adra2b (gene 24174), sequence (P19328 whole entry, looked up): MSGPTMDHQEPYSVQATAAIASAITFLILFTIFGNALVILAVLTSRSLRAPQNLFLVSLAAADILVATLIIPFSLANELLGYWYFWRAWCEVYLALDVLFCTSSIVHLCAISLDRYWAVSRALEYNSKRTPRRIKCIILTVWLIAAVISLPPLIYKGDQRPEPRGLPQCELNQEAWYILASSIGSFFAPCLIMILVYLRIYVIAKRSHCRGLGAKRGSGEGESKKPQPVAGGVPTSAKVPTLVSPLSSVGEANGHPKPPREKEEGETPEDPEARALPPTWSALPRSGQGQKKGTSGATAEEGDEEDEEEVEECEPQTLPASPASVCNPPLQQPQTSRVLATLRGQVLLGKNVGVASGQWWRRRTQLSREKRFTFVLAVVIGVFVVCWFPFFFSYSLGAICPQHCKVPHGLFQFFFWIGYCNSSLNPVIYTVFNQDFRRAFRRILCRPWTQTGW
rat Histamine Receptor (H3), Hrh3 (gene 85268), sequence (Q9QYN8 whole entry, looked up): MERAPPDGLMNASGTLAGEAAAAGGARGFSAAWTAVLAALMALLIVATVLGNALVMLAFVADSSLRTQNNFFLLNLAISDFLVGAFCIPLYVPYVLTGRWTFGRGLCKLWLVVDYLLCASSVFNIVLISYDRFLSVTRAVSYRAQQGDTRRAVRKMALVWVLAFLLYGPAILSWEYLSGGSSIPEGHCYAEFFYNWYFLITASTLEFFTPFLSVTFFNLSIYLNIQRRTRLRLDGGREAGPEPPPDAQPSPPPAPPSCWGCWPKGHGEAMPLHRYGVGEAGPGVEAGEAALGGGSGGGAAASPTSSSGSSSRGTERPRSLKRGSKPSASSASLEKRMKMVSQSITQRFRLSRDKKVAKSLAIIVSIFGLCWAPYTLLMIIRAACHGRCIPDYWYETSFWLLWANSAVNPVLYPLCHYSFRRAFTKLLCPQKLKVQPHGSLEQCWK

Compound: COC(=O)c1c(C(F)F)nc(C(F)(F)F)c(C2=NCCS2)c1CC(C)C
- outcome [1]: inactive

Compound: CCOC(=O)C(C)OC(=O)c1cc(Oc2ccc(C(F)(F)F)cc2Cl)ccc1[N+](=O)[O-] (centres undefined)
- AC50 [2]: 41.1 µM (active)
- AC50 [1]: 25 µM (active)

Compound: CS(=O)(=O)c1ccc(C(=O)C2C(=O)CCCC2=O)c([N+](=O)[O-])c1
- outcome [3]: inactive

Compound: COP(=S)(OC)SCn1nnc2ccccc2c1=O
- outcome (NCBI gene 24521): inactive
- AC50 [4]: 10.1 µM (active)

Compound: CCCN(CC)CC1COC2(CCC(C(C)(C)C)CC2)O1 (centres undefined)
- AC50 [5]: 16.7 µM (active)
- AC50 [6]: 12.2 µM (active)
- AC50 (Adra2b (gene 24174)): 25 µM (active)
- AC50 [7]: 13.8 µM (active)
- outcome [8]: inactive

Compound: Nc1c(Cl)c(Cl)nc(C(=O)O)c1Cl
- outcome [9]: inactive

Compound: CC1(C)C(C=C(Cl)Cl)C1C(=O)OC(C#N)c1cccc(Oc2ccccc2)c1 (centres undefined)
- AC50 [10]: 25 µM (active)
- AC50 [1]: 9.51 µM (active)

Compound: COP(=O)(OC)O/C(C)=C/C(=O)N(C)C
- outcome (NCBI gene 24521): inactive
- outcome [4]: inactive

Compound: CCNP(=S)(OC)O/C(C)=C/C(=O)OC(C)C (centres undefined)
- outcome [3]: inactive
- outcome [11]: inactive

Compound: CCN(CC)C(=O)C(C)Oc1cccc2ccccc12 (centres undefined)
- outcome [12]: inactive
- outcome [8]: inactive

Compound: O=C(Nc1ccccc1-c1ccc(Cl)cc1)c1cccnc1Cl
- outcome [13]: inactive
- outcome [4]: inactive

Compound: Cn1c(-c2ccccc2)cc(-c2ccccc2)[n+]1C
- AC50 [5]: 3.72 µM (active)
- AC50 (Adra2b (gene 24174)): 0.891 µM (active)
- outcome [11]: inactive

Compound: CCOP(=O)(OCC)Oc1nc(Cl)c(Cl)cc1Cl
- AC50 [7]: 25 µM (active)
- AC50 [2]: 6.64 µM (active)
- AC50 [8]: 11.1 µM (active)

Compound: CN/C(=N\[N+](=O)[O-])NCc1cnc(Cl)s1
- AC50 (Adra2b (gene 24174)): 8.79 µM (active)
- AC50 [10]: 10.1 µM (active)
- AC50 [14]: 25 µM (active)

Compound: CC(C)N1C(=O)c2ccccc2NS1(=O)=O
- outcome (NCBI gene 24521): inactive

Compound: CCCCC(C#N)(Cn1cncn1)c1ccc(Cl)cc1 (centres undefined)
- outcome [15]: inactive
- AC50 [16]: 1.98 µM (active)
- outcome [1]: inactive

Compound: N#CN=C1SCCN1Cc1ccc(Cl)nc1
- outcome [12]: inactive
- outcome (Adra2b (gene 24174)): inactive
- AC50 [10]: 4.45 µM (active)
- AC50 [14]: 5.39 µM (active)
- outcome [4]: inactive

Compound: Cc1ccc(N=CN(C)C=Nc2ccc(C)cc2C)c(C)c1
- AC50 [5]: 0.219 µM (active)
- AC50 (Adra2b (gene 24174)): 0.779 µM (active)
- outcome [10]: inactive

Compound: COC(=O)N(C(=O)N1CO[C@@]2(C(=O)OC)Cc3cc(Cl)ccc3C2=N1)c1ccc(OC(F)(F)F)cc1
- outcome [5]: inactive
- outcome [12]: inactive
- outcome [14]: inactive

Compound: Cc1cc(C)nc(Nc2ccccc2)n1
- outcome [11]: inactive

Compound: N#Cc1c[nH]cc1-c1cccc2c1OC(F)(F)O2
- outcome [5]: inactive
- outcome [17]: inactive

Compound: COCC(C)N(C(=O)CCl)c1c(C)csc1C (centres undefined)
- AC50 [7]: 16 µM (active)
- outcome [8]: inactive

Compound: O=C1C2CC=CCC2C(=O)N1SC(Cl)(Cl)Cl (centres undefined)
- outcome [6]: inactive
- AC50 [18]: 25 µM (active)
- outcome [7]: inactive
- AC50 [2]: 5.93 µM (active)

Compound: CCCCOCN(C(=O)CCl)c1c(CC)cccc1CC
- AC50 [1]: 9.86 µM (active)

Compound: CO/N=C(/C1=NOCCO1)c1ccccc1Oc1ncnc(Oc2ccccc2Cl)c1F
- outcome [1]: inactive

Compound: CS(=O)(=O)c1cc(C(F)(F)F)ccc1C(=O)c1cnoc1C1CC1
- outcome [4]: inactive

Compound: CC1(C)C(C(=O)OC(C#N)c2cccc(Oc3ccccc3)c2)C1(C)C (centres undefined)
- outcome [4]: inactive

Compound: CCCC(=NOCC)C1=C(O)CC(CC(C)SCC)CC1=O (centres undefined)
- outcome [8]: inactive

Compound: CCOc1cc(C(C)(C)C)ccc1C1COC(c2c(F)cccc2F)=N1 (centres undefined)
- outcome [8]: inactive
- outcome (NCBI gene 24521): inactive

Compound: Nc1c(Cl)c(F)nc(OCC(=O)O)c1Cl
- outcome [4]: inactive

Compound: COc1cc(OC)nc(NC(=O)NS(=O)(=O)c2ncccc2OCC(F)(F)F)n1
- AC50 [16]: 16.4 µM (active)
